# Measured values reported in the supplement of paper PMC8728848.
# The entries come from a sample that favours the strongest signals as a whole.
# How the values were obtained:
# Experiment in all cases: glycan array binding signal (z-score within array); higher = stronger binding
# Conditions in all cases: glycan notation: IUPAC condensed, linker removed
# [1] = molecular target: Fuc(a1-2)Gal(b1-4)GlcNAc(b1-3)Gal(b1-4)GlcNAc(b1-2)Man(a1-3)[Fuc(a1-2)Gal(b1-4)GlcNAc(b1-3)Gal(b1-4)GlcNAc(b1-2)Man(a1-6)]Man(b1-4)GlcNAc(b1-4)GlcNAc
# Outline: (§1)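 Glycan array data were curated from 3228 arrays in the Consortium for Functional Glycomics database and kept only where the protein sequence was available. Glycan names were converted to IUPAC-condensed notation, and columns mapping to the same glycan were averaged. The binding signal is a within-array Z-score, averaged across arrays of the same protein sequence at different concentrations or buffers and across linkers. Negative Z-scores can be read as non-binding.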
# [2] = molecular target: Fuc(a1-2)Gal3S(b1-4)GlcNAc
# Outline: as §1
# [3] = molecular target: Fuc(a1-2)Gal6S(b1-3)GlcNAc6S
# Outline: as §1
# [4] = molecular target: Fuc(a1-2)[GalNAc(a1-3)]Gal(b1-3)GlcNAc(b1-6)GalNAc
# Outline: as §1
# [5] = molecular target: Fuc(a1-3)[Gal(b1-4)]GlcNAc(b1-6)[Gal(b1-3)GlcNAc(b1-3)]Gal(b1-4)Glc
# Outline: as §1
# [6] = molecular target: Fuc(a1-3)[Gal(b1-4)]GlcNAc6S
# Outline: as §1
# [7] = molecular target: Gal(a1-3)Gal(b1-3)GlcNAc(b1-6)GalNAc
# Outline: as §1
# [8] = molecular target: Gal(a1-3)Gal(b1-4)GlcNAc(b1-3)GalNAc
# Outline: as §1
# Gal(b1-3)GlcNAc(b1-2)Man = molecular target: Gal(b1-3)GlcNAc(b1-2)Man
# Outline: as §1
# [9] = molecular target: Gal(b1-3)GlcNAc(b1-6)Gal(b1-4)GlcNAc
# Outline: as §1
# Gal(b1-3)GlcNAc6S = molecular target: Gal(b1-3)GlcNAc6S
# Outline: as §1
# [10] = molecular target: Gal(b1-3)[Neu5Ac(a2-6)]GalNAc
# Outline: as §1
# Gal(b1-4)Glc6S = molecular target: Gal(b1-4)Glc6S
# Outline: as §1
# Gal(b1-4)GlcNAc(b1-2)Man = molecular target: Gal(b1-4)GlcNAc(b1-2)Man
# Outline: as §1
# [11] = molecular target: Gal(b1-4)GlcNAc(b1-2)[Gal(b1-4)GlcNAc(b1-6)]Man(a1-6)[GlcNAc(b1-4)][Gal(b1-4)GlcNAc(b1-2)Man(a1-3)]Man(b1-4)GlcNAc(b1-4)GlcNAc
# Outline: as §1
# [12] = molecular target: Gal(b1-4)GlcNAc(b1-3)Gal(b1-3)GalNAc
# Outline: as §1
# [13] = molecular target: Gal(b1-4)GlcNAc(b1-3)Gal(b1-4)GlcNAc(b1-3)Gal(b1-4)GlcNAc(b1-3)Gal(b1-4)GlcNAc(b1-2)Man(a1-3)[Gal(b1-4)GlcNAc(b1-3)Gal(b1-4)GlcNAc(b1-3)Gal(b1-4)GlcNAc(b1-3)Gal(b1-4)GlcNAc(b1-2)Man(a1-6)]Man(b1-4)GlcNAc(b1-4)[Fuc(a1-6)]GlcNAc
# Outline: as §1
# [14] = molecular target: Gal3S(b1-4)[Fuc(a1-3)]Glc6S
# Outline: as §1
# [15] = molecular target: Gal3S(b1-4)[Fuc(a1-3)]GlcNAc6S
# Outline: as §1
# Gal4S6S(b1-4)GlcNAc = molecular target: Gal4S6S(b1-4)GlcNAc
# Outline: as §1
# Gal6S(b1-3)GlcNAc6S = molecular target: Gal6S(b1-3)GlcNAc6S
# Outline: as §1
# [16] = molecular target: GalNAc3S(b1-4)[Fuc(a1-3)]GlcNAc
# Outline: as §1
# GalNAc4S6S(b1-4)GlcNAc = molecular target: GalNAc4S6S(b1-4)GlcNAc
# Outline: as §1
# Glc(a1-4)Glc = molecular target: Glc(a1-4)Glc
# Outline: as §1
# Glc(b1-6)Glc = molecular target: Glc(b1-6)Glc
# Outline: as §1
# GlcA(b1-3)Gal = molecular target: GlcA(b1-3)Gal
# Outline: as §1
# [17] = molecular target: GlcNAc(a1-4)Gal(b1-4)GalNAc
# Outline: as §1
# [18] = molecular target: GlcNAc6S(b1-3)Gal(b1-4)GlcNAc
# Outline: as §1
# Kdn(a2-6)Gal(b1-4)GlcNAc = molecular target: Kdn(a2-6)Gal(b1-4)GlcNAc
# Outline: as §1
# [19] = molecular target: Man(a1-2)Man(a1-2)Man(a1-6)[Man(a1-3)]Man
# Outline: as §1
# [20] = molecular target: Man(a1-2)Man(a1-3)[Man(a1-2)Man(a1-6)]Man(a1-6)[Man(a1-2)Man(a1-2)Man(a1-3)]Man
# Outline: as §1
# [21] = molecular target: Man(a1-2)Man(a1-6)[Man(a1-3)]Man(a1-6)[Man(a1-2)Man(a1-2)Man(a1-3)]Man(b1-4)GlcNAc(b1-4)GlcNAc
# Outline: as §1
# [22] = molecular target: Man(a1-3)[Man(a1-6)]Man(a1-6)[Man(a1-3)]Man(b1-4)GlcNAc(b1-4)GlcNAc
# Outline: as §1
# [23] = molecular target: Man(a1-3)[Man(a1-6)]Man(b1-4)GlcNAc(b1-4)GlcNAc
# Outline: as §1
# [24] = molecular target: Neu5Ac(a2-3)Gal(b1-3)GlcNAc(b1-2)Man
# Outline: as §1
# [25] = molecular target: Neu5Ac(a2-3)Gal(b1-3)[GlcNAc(b1-6)]GalNAc
# Outline: as §1
# [26] = molecular target: Neu5Ac(a2-3)Gal(b1-3)]Neu5Ac(a2-3)Gal(b1-4)]GlcNAc
# Outline: as §1
# [27] = molecular target: Neu5Ac(a2-3)Gal(b1-4)GlcNAc(b1-3)Gal(b1-4)GlcNAc(b1-3)Gal(b1-4)GlcNAc
# Outline: as §1
# [28] = molecular target: Neu5Ac(a2-3)Gal(b1-4)GlcNAc(b1-6)GalNAc
# Outline: as §1
# Neu5Ac(a2-3)GalNAc = molecular target: Neu5Ac(a2-3)GalNAc
# Outline: as §1
# [29] = molecular target: Neu5Ac(a2-6)Gal(b1-4)GlcNAc(b1-2)Man(a1-6)[Man(a1-3)]Man(b1-4)GlcNAc(b1-4)GlcNAc
# Outline: as §1
# [30] = molecular target: Neu5Ac(a2-6)Gal(b1-4)GlcNAc(b1-3)Gal(b1-3)GlcNAc
# Outline: as §1
# [31] = molecular target: Neu5Ac(a2-6)Gal(b1-4)GlcNAc(b1-3)Gal(b1-4)GlcNAc(b1-3)Gal(b1-4)GlcNAc
# Outline: as §1
# [32] = molecular target: Neu5Ac(a2-6)Gal(b1-4)GlcNAc(b1-3)Gal(b1-4)GlcNAc(b1-3)GalNAc
# Outline: as §1
# [33] = molecular target: Neu5Ac(a2-6)Gal(b1-4)GlcNAc(b1-3)GalNAc
# Outline: as §1
# [34] = molecular target: Neu5Ac(a2-6)Gal(b1-4)GlcNAc(b1-6)[Gal(b1-3)GlcNAc(b1-3)]Gal(b1-4)Glc
# Outline: as §1
# [35] = molecular target: Neu5Ac(a2-6)GalNAc(b1-4)GlcNAc
# Outline: as §1
# [36] = molecular target: Neu5Ac(a2-8)Neu5Ac(a2-3)Gal(b1-3)GalNAc(b1-4)[Neu5Ac(a2-3)]Gal(b1-4)Glc
# Outline: as §1
# [37] = molecular target: Neu5Ac(a2-8)Neu5Ac(a2-3)[GalNAc(b1-4)]Gal(b1-4)Glc
# Outline: as §1
# [38] = molecular target: Neu5Ac(a2-8)Neu5Ac(a2-8)Neu5Ac
# Outline: as §1
# Neu5Gc(a2-6)GalNAc = molecular target: Neu5Gc(a2-6)GalNAc
# Outline: as §1
binder,measurement,setting,value
PhypaEULS3 (Physcomitrella patens) (protein) MLPVRLHCKADPNFNLAAVPGQGPVMVPFSPNDDFQVWYKDVTMSTRVKDETGSSAFSLINKATGQALRHAPEDLAQCLLADYDSNALDQTVLWTMSEDMGQGYCCIRLASQITRNLDVFRGDKKSGGVKEGSPVITFAWKKQDNQIWKMITAILEQKLISEEDLNSAVDHHHHHH,glycan array binding signal (z-score),[1],0.946
same,glycan array binding signal (z-score),[2],-0.262
same,glycan array binding signal (z-score),[3],3.08
same,glycan array binding signal (z-score),[4],0.713
same,glycan array binding signal (z-score),[5],2.22
same,glycan array binding signal (z-score),[6],-0.239
same,glycan array binding signal (z-score),[7],0.611
same,glycan array binding signal (z-score),[8],3.21
same,glycan array binding signal (z-score),Gal(b1-3)GlcNAc(b1-2)Man,0.702
same,glycan array binding signal (z-score),[9],1.01
same,glycan array binding signal (z-score),Gal(b1-3)GlcNAc6S,1.42
same,glycan array binding signal (z-score),[10],-0.203
same,glycan array binding signal (z-score),Gal(b1-4)Glc6S,0.095
same,glycan array binding signal (z-score),Gal(b1-4)GlcNAc(b1-2)Man,1.11
same,glycan array binding signal (z-score),[11],-0.969
same,glycan array binding signal (z-score),[12],2.27
same,glycan array binding signal (z-score),[13],-0.557
same,glycan array binding signal (z-score),[14],0.258
same,glycan array binding signal (z-score),[15],2.66
same,glycan array binding signal (z-score),Gal4S6S(b1-4)GlcNAc,-0.245
same,glycan array binding signal (z-score),Gal6S(b1-3)GlcNAc6S,4.14
same,glycan array binding signal (z-score),[16],-0.804
same,glycan array binding signal (z-score),GalNAc4S6S(b1-4)GlcNAc,2.6
same,glycan array binding signal (z-score),Glc(a1-4)Glc,-0.811
same,glycan array binding signal (z-score),Glc(b1-6)Glc,-1.38
same,glycan array binding signal (z-score),GlcA(b1-3)Gal,-1.49
same,glycan array binding signal (z-score),[17],-1.15
same,glycan array binding signal (z-score),[18],1.26
same,glycan array binding signal (z-score),Kdn(a2-6)Gal(b1-4)GlcNAc,0.671
same,glycan array binding signal (z-score),[19],0.733
same,glycan array binding signal (z-score),[20],-0.367
same,glycan array binding signal (z-score),[21],2.25
same,glycan array binding signal (z-score),[22],-0.185
same,glycan array binding signal (z-score),[23],0.192
same,glycan array binding signal (z-score),[24],-0.422
same,glycan array binding signal (z-score),[25],3.83
same,glycan array binding signal (z-score),[26],0.062
same,glycan array binding signal (z-score),[27],0.343
same,glycan array binding signal (z-score),[28],2.29
same,glycan array binding signal (z-score),Neu5Ac(a2-3)GalNAc,-0.098
same,glycan array binding signal (z-score),[29],-0.347
same,glycan array binding signal (z-score),[30],0.4
same,glycan array binding signal (z-score),[31],0.398
same,glycan array binding signal (z-score),[32],0.528
same,glycan array binding signal (z-score),[33],0.678
same,glycan array binding signal (z-score),[34],0.339
same,glycan array binding signal (z-score),[35],0.235
same,glycan array binding signal (z-score),[36],-0.561
same,glycan array binding signal (z-score),[37],-0.005
same,glycan array binding signal (z-score),[38],-0.561
same,glycan array binding signal (z-score),Neu5Gc(a2-6)GalNAc,2.46
